Assay results reported in PubChem BioAssay AID1159580 (chemical genetic matrix, 2015).
Hit rate of the full screen: of about 5,500 compounds, about 2,000 (36%) were called active. Inconclusive results (about 18%) are left out. No stated cut-off is given here; in the data, active means normalized growth mostly below about 0.91 (no sharp cut-off); inconclusive means no clear call, values can overlap the other calls; inactive means mostly above about 0.92. Some of the results follow.

Experiment: chemical genetic growth profiling, strain panel (AID 1159580);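 further: tested at 20 µM; growth read once vehicle control cultures reached saturation at 30 °C; 1 = growth at the plate median or of vehicle wells; lower values mean less growth of the strain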
Conditions: S. cerevisiae deletion strains, growth OD

Measured: normalized growth

Nc1ncnc2c1ncn2[C@@H]1O[C@H](C(=O)NC2CC2)[C@H](O)C1O (some centres undefined)
inactive: locus YAL013W, strain DEP1, hits give low values 1 | locus YAL040C, strain CLN3, hits give low values 0.986 | locus YCL061C, strain MRC1 (second series), hits give low values 1 | locus YER002W, strain NOP16, hits give low values 1 | locus YGR078C, strain PAC10, hits give low values 1.01 | locus YMR263W, strain SAP30, hits give low values 0.986 | locus YMR307W, strain GAS1, hits give low values 1.04 | locus YNL128W, strain TEP1, hits give low values 0.998 | locus YNL153C, strain GIM3, hits give low values 1.03 | locus YNL175C, strain NOP13, hits give low values 1 | locus YNL197C, strain WHI3, hits give low values 0.986 | locus YNL224C, strain SQS1, hits give low values 1.01 | locus YOR083W, strain WHI5 (second series), hits give low values 1.01 | locus YPL055C, strain LGE1, hits give low values 1
